# Menin-MLL FL inh – displaces fluorescein MLL peptide from human menin; Fluorescence polarization, fluorescein-MLL peptide displacement from menin; FP activity change, % at 61.4 µM; 290,000 tested, under 10 active; active = well fitted curve in the direction sought with a large enough effect in the polarisation, not every such curve was filed as active; inconclusive = small, poorly fitted or top-dose-only effect, or effect the other way, or a change in a side signal; inactive = no such curve, though single readings can be large or run the other way; the % refers to the polarisation; also: % of control where 0% means no effect
# MLL CXXC-DNA inh – MLL CXXC-DNA interaction inhibition; Q03164; MLL-CXXC / FITC-HOXA9 DNA fluorescence polarization; Potency, µM (top dose mostly 115 µM), without a hit: at the highest dose activity change, negative = inhibition, hits mostly inhibitors; actives 0.037% (n = 290,000); AID 2662; active = well fitted inhibition curve with a large enough effect in the polarisation, with a control signal flat, not every such curve was filed as active; inconclusive = small, poorly fitted or top-dose-only effect, or effect the other way, or a change in a side signal; inactive = no such curve, though single readings can be large or run the other way; the % refers to the polarisation; also: potency is read from the fitted curve at half-maximal effect
# Target sequence (Q03164 whole entry, looked up): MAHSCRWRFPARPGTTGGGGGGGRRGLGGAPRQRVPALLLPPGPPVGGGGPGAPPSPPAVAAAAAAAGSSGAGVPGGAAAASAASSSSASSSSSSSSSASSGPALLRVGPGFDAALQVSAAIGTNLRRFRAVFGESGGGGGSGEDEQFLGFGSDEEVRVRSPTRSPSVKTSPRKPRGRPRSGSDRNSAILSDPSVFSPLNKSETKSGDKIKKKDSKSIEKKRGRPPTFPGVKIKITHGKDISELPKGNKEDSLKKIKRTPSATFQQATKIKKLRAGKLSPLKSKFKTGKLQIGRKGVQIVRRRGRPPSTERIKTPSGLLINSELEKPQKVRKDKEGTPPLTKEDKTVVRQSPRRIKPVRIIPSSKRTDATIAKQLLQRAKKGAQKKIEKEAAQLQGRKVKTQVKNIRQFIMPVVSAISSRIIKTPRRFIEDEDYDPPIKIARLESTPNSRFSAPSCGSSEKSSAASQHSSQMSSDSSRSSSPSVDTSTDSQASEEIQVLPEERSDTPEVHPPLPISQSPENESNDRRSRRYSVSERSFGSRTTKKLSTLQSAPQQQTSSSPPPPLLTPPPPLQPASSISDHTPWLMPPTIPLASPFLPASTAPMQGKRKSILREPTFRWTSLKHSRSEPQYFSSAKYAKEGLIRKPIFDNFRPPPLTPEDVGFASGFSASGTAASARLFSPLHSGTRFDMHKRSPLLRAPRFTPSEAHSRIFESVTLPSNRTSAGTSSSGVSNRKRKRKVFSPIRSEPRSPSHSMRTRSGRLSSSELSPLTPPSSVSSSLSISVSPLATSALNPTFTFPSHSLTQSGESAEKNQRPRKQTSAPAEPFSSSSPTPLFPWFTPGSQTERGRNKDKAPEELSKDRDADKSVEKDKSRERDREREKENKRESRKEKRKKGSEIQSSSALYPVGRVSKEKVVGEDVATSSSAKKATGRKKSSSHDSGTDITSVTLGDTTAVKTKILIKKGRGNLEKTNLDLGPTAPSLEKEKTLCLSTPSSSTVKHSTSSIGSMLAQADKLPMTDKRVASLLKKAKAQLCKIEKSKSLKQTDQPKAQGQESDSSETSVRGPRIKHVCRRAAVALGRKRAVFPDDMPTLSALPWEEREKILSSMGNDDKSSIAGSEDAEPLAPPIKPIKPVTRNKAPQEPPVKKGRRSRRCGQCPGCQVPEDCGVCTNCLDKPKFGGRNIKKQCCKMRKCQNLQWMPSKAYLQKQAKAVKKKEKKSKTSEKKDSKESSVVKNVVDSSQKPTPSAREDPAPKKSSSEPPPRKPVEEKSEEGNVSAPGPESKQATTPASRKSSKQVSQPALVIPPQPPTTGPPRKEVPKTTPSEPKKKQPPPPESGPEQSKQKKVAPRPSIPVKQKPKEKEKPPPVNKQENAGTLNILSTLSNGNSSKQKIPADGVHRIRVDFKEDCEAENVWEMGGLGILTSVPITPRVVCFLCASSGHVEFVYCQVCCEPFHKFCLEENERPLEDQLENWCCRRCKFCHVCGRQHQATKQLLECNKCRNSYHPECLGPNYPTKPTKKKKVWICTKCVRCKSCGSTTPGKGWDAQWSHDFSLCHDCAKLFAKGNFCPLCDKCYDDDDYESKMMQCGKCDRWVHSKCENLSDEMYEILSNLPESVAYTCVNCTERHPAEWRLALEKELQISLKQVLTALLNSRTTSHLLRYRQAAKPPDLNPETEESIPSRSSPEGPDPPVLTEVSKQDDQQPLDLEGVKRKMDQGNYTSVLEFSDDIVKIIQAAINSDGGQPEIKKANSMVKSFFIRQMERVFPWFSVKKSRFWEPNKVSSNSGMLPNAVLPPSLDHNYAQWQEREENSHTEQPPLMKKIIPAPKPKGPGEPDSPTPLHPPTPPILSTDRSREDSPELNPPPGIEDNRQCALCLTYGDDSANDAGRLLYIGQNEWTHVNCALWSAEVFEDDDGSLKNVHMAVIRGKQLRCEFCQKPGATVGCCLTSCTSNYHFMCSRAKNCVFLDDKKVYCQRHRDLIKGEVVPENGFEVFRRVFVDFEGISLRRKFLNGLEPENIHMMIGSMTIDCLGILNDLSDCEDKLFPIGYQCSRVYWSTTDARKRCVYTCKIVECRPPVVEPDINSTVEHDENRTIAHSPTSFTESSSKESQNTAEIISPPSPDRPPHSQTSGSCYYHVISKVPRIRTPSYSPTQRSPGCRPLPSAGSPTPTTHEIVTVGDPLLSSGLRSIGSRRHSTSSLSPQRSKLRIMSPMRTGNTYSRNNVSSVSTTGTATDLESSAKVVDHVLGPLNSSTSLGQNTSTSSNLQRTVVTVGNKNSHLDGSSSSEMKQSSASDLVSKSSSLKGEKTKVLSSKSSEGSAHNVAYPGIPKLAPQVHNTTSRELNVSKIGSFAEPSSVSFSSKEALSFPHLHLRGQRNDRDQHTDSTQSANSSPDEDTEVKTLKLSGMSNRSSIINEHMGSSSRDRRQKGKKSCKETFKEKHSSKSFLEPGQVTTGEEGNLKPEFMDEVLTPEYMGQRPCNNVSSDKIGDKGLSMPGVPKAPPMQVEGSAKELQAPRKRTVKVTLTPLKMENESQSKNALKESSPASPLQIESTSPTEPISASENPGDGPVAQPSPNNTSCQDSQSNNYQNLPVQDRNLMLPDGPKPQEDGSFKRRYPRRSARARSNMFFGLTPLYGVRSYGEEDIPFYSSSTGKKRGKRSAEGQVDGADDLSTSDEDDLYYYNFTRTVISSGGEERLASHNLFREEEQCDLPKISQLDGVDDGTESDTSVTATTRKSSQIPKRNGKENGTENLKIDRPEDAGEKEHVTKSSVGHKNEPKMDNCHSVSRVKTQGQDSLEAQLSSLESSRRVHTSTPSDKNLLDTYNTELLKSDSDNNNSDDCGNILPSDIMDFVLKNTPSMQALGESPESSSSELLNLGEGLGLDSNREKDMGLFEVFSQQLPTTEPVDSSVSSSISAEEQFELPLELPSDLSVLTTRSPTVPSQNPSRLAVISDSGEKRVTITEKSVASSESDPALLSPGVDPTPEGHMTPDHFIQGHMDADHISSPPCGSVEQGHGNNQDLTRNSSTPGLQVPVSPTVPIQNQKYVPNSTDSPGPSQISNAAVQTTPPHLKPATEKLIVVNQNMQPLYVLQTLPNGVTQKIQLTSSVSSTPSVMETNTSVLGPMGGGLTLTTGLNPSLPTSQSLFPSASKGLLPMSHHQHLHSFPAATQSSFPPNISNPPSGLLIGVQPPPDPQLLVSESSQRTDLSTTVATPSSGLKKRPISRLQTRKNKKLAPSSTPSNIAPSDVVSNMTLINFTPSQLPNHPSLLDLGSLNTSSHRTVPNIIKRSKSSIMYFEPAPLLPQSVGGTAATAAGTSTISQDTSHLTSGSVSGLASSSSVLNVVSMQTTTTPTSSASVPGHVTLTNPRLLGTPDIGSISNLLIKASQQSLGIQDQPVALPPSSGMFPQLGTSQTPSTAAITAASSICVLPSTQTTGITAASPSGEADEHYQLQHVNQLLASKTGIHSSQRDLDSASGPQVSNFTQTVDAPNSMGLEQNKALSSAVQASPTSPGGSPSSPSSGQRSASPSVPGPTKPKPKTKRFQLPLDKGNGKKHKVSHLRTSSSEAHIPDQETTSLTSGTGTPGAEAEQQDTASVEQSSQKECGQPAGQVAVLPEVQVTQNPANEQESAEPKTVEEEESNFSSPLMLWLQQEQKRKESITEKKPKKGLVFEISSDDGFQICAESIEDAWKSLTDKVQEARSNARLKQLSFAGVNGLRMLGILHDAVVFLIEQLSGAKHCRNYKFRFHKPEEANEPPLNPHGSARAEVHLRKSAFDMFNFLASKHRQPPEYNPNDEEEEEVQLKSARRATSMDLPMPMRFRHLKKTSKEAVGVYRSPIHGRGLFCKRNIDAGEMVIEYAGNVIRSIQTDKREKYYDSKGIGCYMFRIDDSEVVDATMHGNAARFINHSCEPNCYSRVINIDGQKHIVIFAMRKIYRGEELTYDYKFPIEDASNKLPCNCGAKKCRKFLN
#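 Steps: dispense CXXC domain solution (7 uM) → pin compounds or unlabeled HOX-A9 DNA control → 5 min ambient → add FLSN-HOX-A9 solution (50 nM) → spin → 30 min ambient → fluorescence polarization. Tris pH 7.5/NaCl/DTT/BSA buffer.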
# Menin MLL FP TR – inhibitors of human menin-MLL interaction, mutant MLL peptide; O00255; Menin + Texas Red MLL mutant peptide, fluorescence polarization; Potency, µM (highest dose often 61.6 µM), without a hit: top-dose FP activity change, negative = inhibition, hits mostly inhibitors; actives 0.23% (n = 270,000); active = well fitted inhibition curve with a large enough effect in the polarisation, with a control signal flat, not every such curve was filed as active; inconclusive = small, poorly fitted or top-dose-only effect, or effect the other way, or a change in a side signal; inactive = no such curve, though single readings can be large or run the other way; the % refers to the polarisation; also: potency is read from the fitted curve at half-maximal effect; % of control where 0% means no effect
# MLL CXXC FP-Fl – inhibitors of human MLL CXXC domain-DNA interaction. shares compounds with MLL CXXC-DNA inh. MLL CXXC-DNA binding, fluorescein FP. Potency, µM (titrated, usually from 345 µM), inactives show top-dose activity change, negative = inhibition, actives largely listed as inhibitors. actives 70% (n = 200). AID 624160; also: potency is read from the fitted curve at half-maximal effect; nearly all actives have a fitted effect of over 80% in size
# MLL CXXC FP-TR – MLL CXXC-DNA interaction inhibition, Texas Red FP; AID 624161; shares compounds with MLL CXXC-DNA inh; MLL CXXC-DNA binding, Texas Red fluorescence polarization; Potency, µM (highest dose often 345 µM), inactives show at the top dose activity change, negative = inhibition, actives largely listed as inhibitors; actives 40% (n = 200); also: potency is read from the fitted curve at half-maximal effect; % is scaled to controls: 0 for no effect and ±100 for the full control effect; nearly all actives have a fitted effect of over 75% in size
# MLL CXXC HTRF – disrupts human MLL CXXC domain binding to DNA by HTRF. AID 624162. Potency, µM (top dose mostly 172 µM), inactives show at the highest dose activity change, negative = inhibition, usual class: inhibitors. actives 30% (n = 210). MLL CXXC-DNA binding, HTRF, biochemical. shares compounds with MLL CXXC-DNA inh; also: % is scaled to controls: 0 for no effect and ±100 for the full control effect; nearly all actives have a fitted effect of over 80% in size
# * marks the source's active call; other numbers are inactive results; u = inconclusive; x = no result shown; [ ] = remark or other dose. Only a selection was taken, and hits are over-represented in it overall. Unless noted, calls follow the shape of the dose curve; as a rule, active = well fitted inhibition curve with a large enough effect; inconclusive = small, poorly fitted or top-dose-only effect; inactive = no such curve, though single readings can be large or run the other way.
SMILES,Menin-MLL FL inh,MLL CXXC-DNA inh,Menin MLL FP TR,MLL CXXC FP-Fl,MLL CXXC FP-TR,MLL CXXC HTRF
Cc1ccc2oc(-c3ccccc3C(=O)O)cc(=O)c2c1,1,-2%,7%,x,x,x
O=c1nc2c(O)cccn2c2c1c(=O)[nH]c1ccccc12,u,32µM*,0%,4µM*,u,u
CCn1c(=O)c2ccccc2n(Cc2ccc([N+](=O)[O-])cc2)c1=O,-3,u,22%,u,u,22%
NC1(C(=O)O)CCC1,u,x,1%[24.8 µM],x,x,x
Cc1cn(C2CC3OCC(NC(=O)C(Cc4ccccc4)NC(=O)OC(C)(C)C)C3O2)c(=O)[nH]c1=O (stereo unspecified),0,x,8%,x,x,x
CCN(CCO)CCCC(C)Nc1ccnc2cc(Cl)ccc12 (stereo unspecified),-3,0%,-16%,x,x,x
O=c1[nH]c(S)c(/C=C2\C=Nc3ccccc32)s1,u,35µM*,x,126µM*,u,u
Cc1cn(C2OC(COC(=O)c3ccccc3)C(OC(=O)c3ccccc3)C2OC(=O)c2ccccc2)c(=O)[nH]c1=O (stereo unspecified),1,-10%,-6%,x,x,x
COCC(=O)Nc1cc(Sc2ccccc2)ccc1N=C(NC(=O)OC)NC(=O)OC,4,-6%,3%,x,x,x
CCN1C(=O)CCCc2ccccc21,-1,4%,-1%,x,x,x
O=C(CSC1=NS(=O)(=O)c2ccccc21)Nc1ccccc1,1,32µM*,-1%,-2%,113µM*,24µM*
O=C(CN1C(=O)C(=O)N(Cc2ccccc2)C1=O)Nc1cc(Cl)cc(Cl)c1,-1,2%,x,x,x,x
O=C(O)c1ccc(NC2=C/C(=N/S(=O)(=O)c3ccccc3)c3ccccc3C2=O)cc1,-5,u,u,u,u,77%
Nc1ccn([C@@H]2O[C@H](CO)[C@H](O)C2(F)F)c(=O)n1,1,-8%,-4%,x,x,x
CC1OC23CCCCC2C(C#N)(C(=N)O3)C1(C#N)C#N (stereo unspecified),-1,u,3%,x,x,x
Oc1ccc(NCc2ccc(OCc3ccccc3)cc2)cc1,u,-11%,u,x,x,x
[O]=[Bi][O][Bi]=[O],1,-5%,-3%,x,x,x
N.N.O=C(O)C1(C(=O)O)CCC1.[Pt],u,u,6%,8%,u,49µM*
N#CC(C#N)=C1C=C2C=C(N3CCCCC3)CCC2CC1 (stereo unspecified),x,u,u,0.14µM*,126µM*,199%
CC(=O)Nc1ccc(SCC(Cc2ccccc2)N2CCN(CCc3ccccc3)CCC2=O)cc1 (stereo unspecified),0,x,2%,x,x,x
COc1cc(/C=C2\CC/C(=C\c3cc(OC)c(OC)c(OC)c3)C2=O)cc(OC)c1OC,2,15%,-10%,x,x,x
O=C1c2ccccc2-c2n[nH]c3cccc1c23,u,u,u,36µM*,u,18%
COc1ccc2[nH]cc(CCNc3ccnc(-c4ccc5c(c4)OCO5)n3)c2c1,0,x,u,x,x,x
CC(=O)Oc1ccc2c(c1)Oc1cc(OC(C)=O)ccc1C21OC(=O)c2ccccc21,u,u,u,0.022µM*,34%,3%
NC(=O)C1CCCN1C(=O)C(Cc1cnc[nH]1)NC(=O)C1CCC(=O)N1 (stereo unspecified),0,x,-10%,x,x,x
SMILES,Menin-MLL FL inh,MLL CXXC-DNA inh,Menin MLL FP TR,MLL CXXC FP-Fl,MLL CXXC FP-TR,MLL CXXC HTRF
Cc1ccc2c(Br)cc(Br)c(O)c2n1,-5,-10%,-9%,x,x,x
CC1(C)CC(=O)C(C(c2ccc(F)cc2)C2C(=O)CC(C)(C)CC2=O)C(=O)C1,7,3%,7%,x,x,x
COC(=O)CSC1=NS(=O)(=O)c2ccccc21,2,-1%,15%,x,x,x
Cc1cccc(-n2c(C)cc(C=C3C(=O)c4ccccc4C3=O)c2C)c1,u,32µM*,u,142µM*,u,41%
OC(Cn1cncn1)(c1ccc(F)cc1)c1ccc(Cl)cc1 (stereo unspecified),1,89µM*,-6%,u,-19%,-1%
CCn1c(CSc2nnc(-c3ccncc3)n2CCOC)nc2cc(C(=O)O)ccc21,-15,-1%,u,x,x,x
COc1ccc2cc(Br)ccc2c1CC(=O)NCC1CCCO1 (stereo unspecified),1,32µM*,3%,-1%,30%,29%
CCC(C)(C)c1ccc(CC(C)CN2C[C@@H](C)O[C@@H](C)C2)cc1 (stereo partly specified),-1,18%,-8%,x,x,x
COc1cc(/C=C2/C(=O)NN(c3ccc(Cl)cc3)C2=O)cc(OC)c1O,u,95%,8%,x,x,x
C/C=C1\COC(C(=O)NC)(C(F)(F)F)C=C1C=C1CCCCC1 (stereo unspecified),-2,x,1%,x,x,x
COC(=O)CCC(=O)Nc1ccc(Cl)c(Cl)c1,3,-6%,4%,x,x,x
Cc1ccccc1Oc1ncnc2oc(-c3ccccc3)cc12,4,20%,20%,x,x,x
COc1ccc(C2/C=C\CN(CC(C)C)C(Cc3ccccc3)C(=O)N2Cc2ccc(F)cc2)cc1 (stereo unspecified),5,x,-6%,x,x,x
O=C(N/N=C/c1cn(-c2ccccc2)nc1-c1ccc(F)cc1)c1ccc2c(c1)OCO2,2,26%,u,x,x,x
O=C1C(=Cc2cccs2)C(=O)c2ccccc21,-4,u,10%,22µM*,u,15%
CC(=O)Nc1ccn(C2OC(C(COC(C)=O)NC(=O)C3CCCN3C(=O)OC(C)(C)C)C(OC(C)=O)C2OC(C)=O)c(=O)n1 (stereo unspecified),6,x,13%,x,x,x
CCn1c(CSc2n[nH]c(N)n2)nc2cc(C(=O)O)ccc21,-26,35µM*,u,113µM*,113µM*,7%
O=C(O)CCNC(=O)c1ccc(N=Nc2ccc(O)c(C(=O)O)c2)cc1,-5,-2%,4%,x,x,x
O=C(NCc1ccccn1)C1(C(F)(F)F)C/C(=C\Cc2ccccc2)CCCO1 (stereo unspecified),-6,x,-5%,x,x,x
